This is a sample that favours compounds with a hit; in the whole collection about 7.5% have one here.
VACV mCherry inh = inhibitors of vaccinia virus infection (mCherry reporter signal). Vaccinia virus mCherry reporter infection, fluorescence. Potency, µM (top dose mostly 36.5 µM), most hits filed as inhibitors. 0.63% of 310,000 active. AID 720579; calls by dose curve; tested in A549 cells; further: nearly all actives have a fitted effect of over 35% in size
FMDV antiviral = foot and mouth disease virus antiviral activity; AID 1159524; Potency, µM (top dose mostly 57.9 µM), hits mostly inhibitors; FMDV antiviral cell-based qHTS; 1.2% of 410,000 active; calls by dose curve; tested in HEK293T cells; further: read-out not given here; nearly all actives have a fitted effect of over 45% in size
FBPA Giardia inh = inhibitors of Giardia lamblia fructose-1,6-bisphosphate aldolase. purified Giardia FBPA. A8B2U2. Potency, µM (series often up to 59.6 µM), usual class: inhibitors. 0.71% of 290,000 active; further: nearly all actives have a fitted effect of over 55% in size
Target sequence (A8B2U2 whole entry, looked up): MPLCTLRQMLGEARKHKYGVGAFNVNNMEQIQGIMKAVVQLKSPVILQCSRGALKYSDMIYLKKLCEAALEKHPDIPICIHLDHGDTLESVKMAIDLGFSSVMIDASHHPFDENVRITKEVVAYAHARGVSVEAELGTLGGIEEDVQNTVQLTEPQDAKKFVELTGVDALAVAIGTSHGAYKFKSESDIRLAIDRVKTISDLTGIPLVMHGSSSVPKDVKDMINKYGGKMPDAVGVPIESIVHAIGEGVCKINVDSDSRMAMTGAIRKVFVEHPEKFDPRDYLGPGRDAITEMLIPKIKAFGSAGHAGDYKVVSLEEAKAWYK
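Giardia FBPA (40 nM reagent) was preincubated 10 min at RT with compound (up to 57.5 uM final), then substrate plus GAPDH/TPI/NAD/arsenate coupling system with diaphorase/resazurin was added; resorufin fluorescence (525/598 nm) was read after 20 min.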
HCMV inh = human cytomegalovirus inhibition; HFF cells, HCMV-luciferase reporter, 72 h; hits give low values; activity change, negative = inhibition, % at 57.5 µM; 4.5% of 410,000 active; AID 1259415; in the data active means activity change below about -60%; inconclusive means no clear call, values can overlap the other calls; inactive means above about -39%
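Compounds were evaluated in HFFs infected with an HCMV luciferase reporter virus (MOI 1 PFU/cell). Luciferase in lysates collected 72 h post infection served as the replication measure.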
Vaccinia Venus = inhibitors of vaccinia virus (Venus reporter); Vaccinia virus Venus reporter expression, fluorescence; Potency, µM (series often up to 36.5 µM), actives largely listed as inhibitors; AID 720580; 0.46% of 330,000 active; calls by dose curve; tested in A549 cells; further: nearly all actives have a fitted effect of over 30% in size
HCV inh = inhibitors of hepatitis C virus infection | Potency, µM (highest dose often 41.8 µM), usual class: inhibitors | 3.4% of 340,000 active | Huh7.5.1 HCVcc-Cre infection, luciferase reporter, 44 h | AID 651820
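Infectious HCVcc-Cre (~0.5 moi) was added to cells just after compound, with cells seeded 4 h earlier at 1,000 per well. Luciferase activity after 44 h culture reported infection; substrate was incubated 15 min at room temperature before reading.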
Large screens that a line does not name were inactive; ! = a repeat was not active. Unless noted, the call rests on the fitted dose curve; in most records, active means well fitted curve in the direction sought with a large enough effect; inconclusive means small, poorly fitted or top-dose-only effect, or another doubt; inactive means no such curve, though single readings can be large; an effect the other way counts as inactive or inconclusive.

Cc1ccc(CN(Cc2cc3cccc(C)c3[nH]c2=O)C(=S)NCCCN(C)C)cc1	HCMV inh inconclusive, HCV inh 35µM
O=[N+]([O-])c1c(NCCCO)cc(N2CCN(Cc3ccc4c(c3)OCO4)CC2)c2nonc12	FMDV antiviral 18µM, HCMV inh -78, HCV inh inconclusive
O=C(Cc1ccc(-n2c(=O)c3sccc3n(CC(=O)Nc3ccccc3F)c2=O)cc1)NCc1ccco1	HCMV inh -60 (no result: VACV mCherry inh, Vaccinia Venus)
CS(=O)(=O)Nc1cccc(Nc2nccc3[nH]c(-c4cccc(C(F)(F)F)c4)cc23)c1	none (no result: VACV mCherry inh, FMDV antiviral, FBPA Giardia inh, Vaccinia Venus, HCV inh)
CCCOc1ccccc1C(=O)N1CCCCC1CCN1CCCCC1 (centres undefined)	HCMV inh -69.6 (no result: FBPA Giardia inh, HCV inh)
Cc1cc(C)cc(-n2ncc3c2CCCC3NC(=O)c2ccccc2N2CCOCC2)c1 (centres undefined)	none (no result: VACV mCherry inh, Vaccinia Venus)
Cc1ccc(C(=O)O/N=C/c2c(N3CCOCC3)n(C)c3ccccc23)cc1	HCMV inh -100, HCV inh 6.3µM (no result: VACV mCherry inh, Vaccinia Venus)
O=C(CCCCCN1C(=O)CCC1=O)Nc1ncn[nH]1	HCMV inh -103 (no result: VACV mCherry inh)
Cc1ccc2ccc(C(Nc3ccccn3)c3ccccc3)c(O)c2n1 (centres undefined)	VACV mCherry inh inconclusive, HCV inh inconclusive
FC(F)(F)c1cccc(CC2CN(Cc3ccccc3)Cc3ccccc3N2c2cc(Cl)cc(Cl)c2)c1 (centres undefined)	HCMV inh -98.1 (no result: FBPA Giardia inh, HCV inh)
CN(c1ccccc1)P(=O)(N1CC1)N1CC1	none (no result: FBPA Giardia inh)
CC12CCC3c4ccccc4CCC3(CO1)C2 (centres undefined)	none (no result: FBPA Giardia inh, HCV inh)
Cn1c(N2CCOCC2)c(/C=N/O)c2ccccc21	none
Oc1ccc2ccccc2c1N=Nc1ccccc1F	FBPA Giardia inh inconclusive, HCV inh inconclusive (no result: VACV mCherry inh, Vaccinia Venus)
COc1ccc(-c2csc(NC3OC(=O)c4c3ccc(OC)c4OC)n2)cc1OC (centres undefined)	VACV mCherry inh inconclusive, FMDV antiviral inconclusive, HCMV inh -98.4, Vaccinia Venus inconclusive
COc1ccc(-c2cccc(-c3cc(=O)oc4cc(OC)cc(OC)c34)c2)cc1	VACV mCherry inh inconclusive, HCMV inh -73, Vaccinia Venus inconclusive, HCV inh inconclusive (no result: FBPA Giardia inh)
Cc1ccc(S(=O)(=O)N2C[C@]3(O)C[C@@H]4C(=O)N(c5ccccc5)C(=O)[C@@H]4C[C@]3(OC(=O)NC3CCCC3)C2)cc1	FMDV antiviral 16µM (no result: FBPA Giardia inh, HCV inh)
COc1ccc(O[C@H]2C=C[C@@H](c3ccccc3)O[C@H]2COC(=O)N2CCCCC2)cc1	none (no result: VACV mCherry inh, FMDV antiviral, HCMV inh, Vaccinia Venus, HCV inh)
O=C(/C=C\c1ccccc1)Nc1ccc(NC(=O)c2ccco2)cc1	HCMV inh -100.9, HCV inh inconclusive
CCN(CC)CCn1nc2c3c(cccc3c1=O)-c1ccccc1-2	FMDV antiviral inconclusive, HCMV inh -99, HCV inh 10µM (no result: VACV mCherry inh, Vaccinia Venus)
COc1cccc(C(=O)/C(C#N)=N/Nc2cccc(-c3ccnc(C)n3)c2)c1	none (no result: VACV mCherry inh, Vaccinia Venus)
COC(=O)c1ccc(CSc2nnc(CS(=O)Cc3ccc(Br)cc3)n2-c2ccccc2)cc1 (centres undefined)	HCV inh 14µM
CN(c1ccccc1)P(=O)(N(C)c1ccccc1)N(C)c1ccccc1	HCMV inh -86 (no result: VACV mCherry inh, Vaccinia Venus)
CN1/C(=C\C(=O)c2cccs2)C(C)(C)c2ccccc21	none
CCCC(=O)NC(c1ccc(C(C)C)cc1)c1ccc2cccnc2c1O (centres undefined)	VACV mCherry inh inconclusive, FBPA Giardia inh inconclusive, HCMV inh -98, HCV inh 1.8µM
Cc1ccc(C(=O)NC(=C(Cl)Cl)S(=O)(=O)c2ccccc2)cc1	FMDV antiviral inconclusive, HCMV inh -70, HCV inh 11µM (no result: VACV mCherry inh, Vaccinia Venus)
O=C(COC(=O)CNC(=O)c1ccco1)NCCN1C(=O)CSC1=O	HCMV inh -62 (no result: VACV mCherry inh, Vaccinia Venus)
COc1ccc(C=C(C(=O)O)c2ccc(OC)cc2)cc1	none (no result: FBPA Giardia inh)
Cc1c(NC(=O)c2ccc(OC(C)C)cc2)cccc1-c1nc2ncccc2o1	none (no result: FBPA Giardia inh, HCV inh)
CCc1nc(Sc2nc(C)cc(C)n2)c2oc3ccccc3c2n1	HCMV inh -86, Vaccinia Venus inconclusive, HCV inh inconclusive (no result: VACV mCherry inh)
CC(=O)N1CCCc2cc(S(=O)(=O)N3CCCC(C(=O)N4CCN(c5cc(C)ccc5C)CC4)C3)ccc21 (centres undefined)	FMDV antiviral 28µM, HCMV inh -78!, HCV inh 10µM
COc1ccc(Cc2nnc(Cl)c3ccccc23)cc1OC	none (no result: VACV mCherry inh, Vaccinia Venus)
CC(c1ccccc1)n1c(SCC(=O)N2CC(=O)Nc3ccccc32)nc2ccccc2c1=O (centres undefined)	FMDV antiviral inconclusive, HCMV inh -81, Vaccinia Venus inconclusive, HCV inh inconclusive
COc1cccc(-c2nc3cc4c(cc3cc2CN(C(=O)c2cc(C)nn2C)C2CC2)CCC4)c1OC	FMDV antiviral inconclusive (no result: FBPA Giardia inh, HCMV inh, HCV inh)
COC(=O)[C@]1(C)CCC[C@@]2(C)C3CC[C@]4(OC(C)=O)C[C@@]3(CCC21)CC4=O (some centres undefined)	FMDV antiviral inconclusive, Vaccinia Venus inconclusive, HCV inh inconclusive (no result: FBPA Giardia inh)
COc1cccc(-c2ccnc(-n3ncc(C(=O)NCc4cccnc4)c3C3CC3)n2)c1	none (no result: FBPA Giardia inh, HCMV inh, HCV inh)
COc1cccc(-c2csc(NC(=O)Nc3ccccc3)n2)c1	FMDV antiviral 25.1µM, HCMV inh inconclusive, HCV inh 11.2µM (no result: VACV mCherry inh, Vaccinia Venus)
O=C(c1ccc(C(F)(F)F)cc1)C1CCCN(C(=O)CCc2ccncc2)C1 (centres undefined)	FMDV antiviral inconclusive, HCV inh 11µM (no result: FBPA Giardia inh)
Cc1ccccc1C1(CC(=O)N2CCCC2c2nccs2)CC(=O)N(C2CCCC2)C1=O (centres undefined)	none (no result: FBPA Giardia inh, HCMV inh, HCV inh)
O=C(CCN1C(=O)c2ccccc2S1(=O)=O)Nc1ccc2c(c1)OCCO2	none (no result: FMDV antiviral)
CN1CCN(CCCNC(=O)Cn2ncc3c4ccccc4n(C)c3c2=O)CC1	none
CCOc1ccc(NS(=O)(=O)c2cccc(C(=O)NCC3(N(C)C)CCCCC3)c2)cc1	HCV inh inconclusive (no result: FBPA Giardia inh)
Cc1ccc(NC(=S)NCCC(c2ccccc2)c2ccccc2)c(C)c1	HCMV inh -62.2, HCV inh 11.2µM
CCCCCCC[N+](CC)(CC)CCCCc1ccc(Cl)cc1	FMDV antiviral 18µM, HCMV inh -101, HCV inh inconclusive
CCOC(=O)CSc1nc(-c2ccc(C)cc2C)cc(-c2ccccc2)c1C#N	HCMV inh inconclusive (no result: FBPA Giardia inh, HCV inh)
Cc1ccc(CC(=O)Nc2nccs2)cc1C	HCMV inh -94
Cc1cccc(-n2ncc3c2CCCC3NC(=O)CCc2ccncc2)c1C (centres undefined)	FMDV antiviral inconclusive, HCV inh inconclusive (no result: VACV mCherry inh, Vaccinia Venus)
O=C(CN1C(=O)COc2ccc(S(=O)(=O)N3CCOCC3)cc21)N1CCN(c2ccc(F)cc2)CC1	none (no result: FBPA Giardia inh, HCV inh)
COc1ccc(C(C(=O)Nc2ccc(C(C)C)cc2)N(C)C(=O)Cc2cccs2)cc1 (centres undefined)	none (no result: FBPA Giardia inh, HCV inh)
C#Cc1ccc([C@H]2C=C(C(=O)OCC=C)O[C@@H](OCc3ccc(CO)cc3)C2)cc1	none (no result: FBPA Giardia inh)
O=C(Cc1ccc(Cl)cc1)Nc1ccc(-c2nnc(-c3ccco3)o2)cc1	FMDV antiviral inconclusive, Vaccinia Venus inconclusive, HCV inh inconclusive

Screens (PubChem)
